High-throughput results: PubChem BioAssay, Broad Institute
A selection: hits, their analogues and other compounds. The true share with any hit is near 3.1%.
INS-1E GSIS act: primary screen for activators of insulin secretion dependent on glucose, INS-1E cells, GLuc reporter luminescence; INS-1E GLuc reporter insulin secretion, 2-3 h; activation, % at 16.6 µM; hit rate 0.61% among 370,000; AID 743287;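 active = lowest replicate activation of at least 40%, so every replicate reaches that level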;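 also: 0% = median of neutral control wells and 100% = median of IBMX positive control wells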
PAX8 inh HTS: PAX8 transcriptional activity inhibition; RMG-I TPO-luciferase reporter, SteadyGlo, 24 h; inhibition, % at 12.6 µM; hit rate 1.2% among 360,000; AID 652154;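 active = mean replicate inhibition at least 60% with every replicate also reaching 60%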;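 also: luciferase light reporting Pax8 driven TPO promoter activity; plate controls were median of neutral control wells for no effect and mitoxantrone controls for full effect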
Statin myotox sup: suppression of simvastatin myotoxicity; C2C12 myotubes + simvastatin, ATP luminescence, 48 h; scaled: DMSO 0, geranylgeraniol control 100; rescue of ATP level, % at 7.49 µM; hit rate 0.78% among 330,000; AID 602340;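 active = mean ATP rescue above about 67%, or every replicate alone reaching that limit, limit read from the data, passing the limit was not always enough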;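 also: myotubes were challenged with 10 µM simvastatin during compound exposure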
EWS-Fli block: EWS/Fli transcriptional activity inhibition | A673 NR0B1-luciferase reporter, viability-normalised | inhibition, % at 12.6 µM | hit rate 0.67% among 350,000 | AID 651661;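 active = mean inhibition of at least 50% after viability correction, with every replicate also passing that limit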;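 also: firefly luciferase signal divided by Alamar Blue viability fluorescence both relative to DMSO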
miR-122 sensor: blocks miR-122 activity in Huh7 sensor cells. Huh7 miR-122 Renilla luciferase sensor, 48 h; neutral wells = 0, positive control = 100. activation (reporter increase), % at 12.5 µM. hit rate 0.3% among 340,000. AID 602342;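 active = mean replicate activation score at least 90 and every replicate individually at or above 90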;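 also: higher luciferase means less miR-122 activity so hits act as miR-122 inhibitors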
HIV Env fusion: HIV envelope-mediated fusion inhibition; inhibition, % at 12.3 µM; HeLa-JRFL Env/CEM21 cell fusion, luciferase; hit rate 1.1% among 360,000;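 active = mean replicate inhibition score of at least 50 and every replicate individually at or above 50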;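 also: 0% = plate neutral controls and 100% = maraviroc near 300 nM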
An asterisk follows results filed as active; [ ] = dose if it differs, or a comment.

What do the screens show for `C[C@@H]1CN([C@H](C)CO)S(=O)(=O)c2ccc(C#CCN(C)C)cc2O[C@@H]1CN(C)CC1CC1`?
INS-1E GSIS act: 3; Statin myotox sup: 8; EWS-Fli block: 9; miR-122 sensor: 2[16.7 µM]; HIV Env fusion: -18[16.7 µM]

What do the screens show for `CCOC(=O)c1ccccc1NC(=O)C1COc2ccccc2O1` (configuration not stated)?
Statin myotox sup: 94*; miR-122 sensor: 6

What do the screens show for `COc1cc(C(=O)O)ccc1OCc1ccccc1`?
INS-1E GSIS act: 55*; PAX8 inh HTS: -9; EWS-Fli block: -3; HIV Env fusion: -13

Results for Cc1ccccc1NC(=O)c1ccc(F)c(S(=O)(=O)N2CCN(c3ccccn3)CC2)c1 ?
INS-1E GSIS act: -28; EWS-Fli block: 18

Results for COc1ccc(CNS(=O)(=O)c2ccc3c(c2)CCN3C(=O)C2CCC2)cc1 ?
INS-1E GSIS act: 39; PAX8 inh HTS: 4; Statin myotox sup: 113*; EWS-Fli block: -1; miR-122 sensor: -4; HIV Env fusion: 8

How did C[C@H](CO)N1C[C@H](C)[C@H](CN(C)S(=O)(=O)c2ccc(F)cc2)Oc2ccc(N(C)C)cc2C1=O do in these assays?
INS-1E GSIS act: 2; PAX8 inh HTS: 1; Statin myotox sup: 11; EWS-Fli block: -5; miR-122 sensor: -2[16.7 µM]

How did CN(c1ccc(C(=O)NCCSCc2ccco2)cc1)S(C)(=O)=O do in these assays?
INS-1E GSIS act: -2; Statin myotox sup: -6; miR-122 sensor: 0

How did O=C(Nc1cccc(NC(=O)c2ccc([N+](=O)[O-])o2)c1)c1ccco1 do in these assays?
INS-1E GSIS act: -9; PAX8 inh HTS: 92*; Statin myotox sup: 48; EWS-Fli block: 29; miR-122 sensor: 18; HIV Env fusion: -37

Results for O=C(Nc1cccc(N2C(=O)C=CC2=O)c1)c1cccs1 ?
INS-1E GSIS act: 13; PAX8 inh HTS: 66*; Statin myotox sup: -252; EWS-Fli block: 28; HIV Env fusion: 8

Results for CCNC(=S)NNC(=O)C1CCCCC1 ?
miR-122 sensor: 140*; HIV Env fusion: -15

Results for CCOc1cc2[nH]c(=S)n(CCCN(CC)CC)c(=O)c2cc1OCC ?
PAX8 inh HTS: 8; Statin myotox sup: -8; miR-122 sensor: -15; HIV Env fusion: 47

How did O=[N+]([O-])c1cc(S(=O)(=O)N2CCCC2)ccc1N/N=C/c1cccs1 do in these assays?
INS-1E GSIS act: 48*; PAX8 inh HTS: -3; Statin myotox sup: -72; HIV Env fusion: 12

How did O=C(NCc1cc(C(F)(F)F)ccc1Cl)c1cccc2c1C(=O)c1ccc(N3CCCCC3)cc1S2(=O)=O do in these assays?
PAX8 inh HTS: 14; Statin myotox sup: -7; EWS-Fli block: 18; miR-122 sensor: -1; HIV Env fusion: -11

How did C[n+]1ccccc1/C=C1\Sc2ccccc2N1CCO do in these assays?
INS-1E GSIS act: -11; PAX8 inh HTS: 15; Statin myotox sup: -1; EWS-Fli block: 20; miR-122 sensor: -6; HIV Env fusion: -44

What do the screens show for `CN1CCN(c2ccc(NC(=O)c3ccccc3Br)cc2)CC1`?
miR-122 sensor: -3

How did CC1(C)Cc2c(C#N)c(SCCO)nc(N3CCOCC3)c2CO1 do in these assays?
INS-1E GSIS act: 5; PAX8 inh HTS: -14; Statin myotox sup: 10; EWS-Fli block: 13; miR-122 sensor: -21; HIV Env fusion: -3
